Reference: PubChem BioAssay
Active and inactive are the calls of the source. The rule behind the calls is not given here.

These compounds were tested against Pantothenate synthetase (Mycobacterium tuberculosis (strain ATCC 25618 / H37Rv)) (UniProt P9WIL5) (assay: Recombinant Mtb pantothenate synthetase (PanC) inhibitors, coupled enzyme, confirmatory (AID 375;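 note: 0% = full reaction with vehicle and 100% = no enzyme background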)). Settings: coupled enzyme assay; at 10 µM, stronger effect = higher value.
Pantothenate synthetase (Mycobacterium tuberculosis (strain ATCC 25618 / H37Rv)), sequence (P9WIL5 whole entry, looked up): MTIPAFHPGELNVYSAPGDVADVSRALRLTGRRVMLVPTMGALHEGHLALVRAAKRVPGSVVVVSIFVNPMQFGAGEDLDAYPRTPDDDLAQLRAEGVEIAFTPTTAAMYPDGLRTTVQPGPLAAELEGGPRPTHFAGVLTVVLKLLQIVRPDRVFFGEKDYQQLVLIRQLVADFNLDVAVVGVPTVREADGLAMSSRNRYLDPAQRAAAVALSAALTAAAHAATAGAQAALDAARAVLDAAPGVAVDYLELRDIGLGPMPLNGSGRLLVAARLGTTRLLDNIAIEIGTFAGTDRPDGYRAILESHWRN
For `CN(C)c1ccc(C(=O)OCC(=O)NC2CCCCC2)cc1`, the inhibition was 0% (inactive).
For `CCCCCc1c(C)nc(Nc2nc(C)c3cc(OC)ccc3n2)[nH]c1=O`, the inhibition was 0% (inactive).
For `O=C1CCc2cc(S(=O)(=O)N3CCC(C(=O)NCc4ccccn4)CC3)ccc2N1`, the inhibition was 0% (inactive).
`N#Cc1cc2c(nc1SCC(=O)N1CCCCC1)CCCC2` was tested, and the inhibition was 0% (inactive).
`Cc1cc(NC(=O)CCOc2ccccc2)no1` was tested, and the inhibition was 0% (inactive).
With `CCc1cccc(NC(=O)CN(C)S(=O)(=O)c2cccc3nsnc23)c1` the inhibition was 12% (inactive).
With `Cc1ccc2c(CNCc3ccco3)cc(=O)oc2c1` the inhibition was 0% (inactive).
With `CCCCc1nc2n[nH]c(N)c2c2c1CCCC2` the inhibition was 0% (inactive).
`Cc1ccc(S(=O)(=O)N2CCN(C(=O)CSc3nc4ccccc4c(=O)[nH]3)CC2)c(C)c1` was tested, and the inhibition was 2% (inactive).
With `Cc1ccc(NC(=O)CN2CC(C)SC2=NC2CCCCC2)cc1` (stereo not given) the inhibition was 6% (inactive).
With `COc1cccc(-c2nc(CS(=O)(=O)CC(=O)Nc3cc(C)ccc3C)c(C)o2)c1` the inhibition was 0% (inactive).
With `Cc1nn(-c2ccccc2)c2c1C(c1c(C)[nH]c(C#N)c1C)C(C#N)=C(N)O2` (stereo not given) the inhibition was 1% (inactive).
For `CN(CC(=O)N1CCN(c2ccc(F)cc2)CC1)S(=O)(=O)c1ccc(F)cc1`, the inhibition was 0% (inactive).
For `O=C(CCCCn1c(=O)c2ccccc2n(Cc2ccc(Cl)cc2)c1=O)NCc1ccco1`, the inhibition was 0% (inactive).
With `CC(=O)OCC(=O)c1ccc2ccn(C(C)=O)c2c1` the inhibition was 3% (inactive).
For `COc1ccc(OC)c(NC(=O)C23CCC(C)(C(=O)C2)C3(C)C)c1` (stereo not given), the inhibition was 3% (inactive).
With `CCCCN(CC)S(=O)(=O)c1ccc2c(c1)CCCN2C(C)=O` the inhibition was 6% (inactive).
With `CC(NO)C(C)(C)NO` (stereo not given) the inhibition was 8% (inactive).
For `COc1ccc2[nH]c(=O)c(CNC3CCCCC3)cc2c1`, the inhibition was 0% (inactive).
For `O=C(c1cnn2c1NC(c1ccco1)CC2C(F)(F)F)N1CCN(c2cccc(Cl)c2)CC1` (stereo not given), the inhibition was 4% (inactive).
For `Cc1c(Cl)cccc1Nc1ccccc1C(=O)O`, the inhibition was 1% (inactive).
In the case of `CCC(C)(C)n1nnnc1C(c1cc2cc(C)ccc2[nH]c1=O)N1CCCC1` (stereo not given), the inhibition is reported as 8% (inactive).
In the case of `COc1cccc(N2CCN(CC(=O)Nc3nnc(-c4ccccc4)s3)CC2)c1`, the inhibition is reported as 3% (inactive).
`CCCCn1c(CN2CCN(CCO)CC2)nc2ccccc21` was tested, and the inhibition was 0% (inactive).
With `O=C(CN1CCN(C(=O)c2ccccc2)CC1)Nc1ncc(Br)cc1Br` the inhibition was 0% (inactive).
In the case of `Cc1ccc(NC(=O)c2cc(S(=O)(=O)N3CCC4(CC3)OCCO4)ccc2F)cc1`, the inhibition is reported as 0% (inactive).
`Cc1ccc2nc(SC(C)C(=O)N3CCCC3)[nH]c2c1` (stereo not given) was tested, and the inhibition was 2% (inactive).
For `Cc1ncc([N+](=O)[O-])n1CCO`, the inhibition was 1% (inactive).
In the case of `CC(=O)C1=C(O)C(=O)N(Cc2cccnc2)C1c1ccccc1` (stereo not given), the inhibition is reported as 3% (inactive).
`CCOC(=O)c1ccc(-n2c(C)nc3c(cnn3-c3ccccc3C)c2=O)cc1` was tested, and the inhibition was 0% (inactive).
`CCOc1ccccc1NC(=O)CCSc1nc2n[nH]c(C)c2c(=N)n1-c1ccccc1Cl` was tested, and the inhibition was 10% (inactive).
For `C/C(Nc1cccc(F)c1)=C(/C#N)C(N)=O`, the inhibition was 3% (inactive).
`Cc1cnc(C(=O)Nc2ccccc2-n2cccc2)cn1` was tested, and the inhibition was 3% (inactive).
With `O=C1C2C3C=CC(C3)C2C(=O)N1CNc1ccc(O)cc1` (stereo not given) the inhibition was 3% (inactive).
For `CC(=O)N1C(=O)C2(C(C#N)=C(N)Oc3cc(C)oc(=O)c32)c2ccccc21` (stereo not given), the inhibition was 0% (inactive).
In the case of `Cc1cc2c(c(=O)n1C)C(Cc1ccccc1)C(C#N)=C(N)O2` (stereo not given), the inhibition is reported as 3% (inactive).
`CCC(Oc1ccccc1)C(=O)Nc1ccccc1OC` (stereo not given) was tested, and the inhibition was 0% (inactive).
In the case of `N#Cc1nc(-c2ccco2)oc1NCCc1ccccc1`, the inhibition is reported as 0% (inactive).
`O=S(=O)(NC1CCCC1)c1ccccc1Cl` was tested, and the inhibition was 0% (inactive).
In the case of `CC(=O)N1c2c(cc(Br)cc2S(=O)(=O)NCC2COc3ccccc3O2)CC1C` (stereo not given), the inhibition is reported as 2% (inactive).
